Records with an inconclusive call do not appear. Active and inactive are the calls of the source. Unless noted, calls follow the shape of the dose curve; as a rule, active = well fitted curve in the direction sought with a large enough effect in the repeat runs; inconclusive = weak or mixed curves; inactive = no such curve, though single readings can be large; an effect the other way counts as inactive or inconclusive.
Key:
[1] = molecular target: Luciferin 4-monooxygenase (Photinus pyralis) (UniProt P08659); test: qHTS assay to identify small molecule inhibitors of firefly luciferase (AID 1224835); also: nearly all actives have a fitted effect of over 25% in size
Outline: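 Inhibition of purified Photinus luciferase is measured by luminescence. Substrate levels (D-luciferin, ATP) sit at their KM values. Each compound is tested in a concentration series.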

[2] = qHTS assay to identify small molecule agonists of the constitutive androstane receptor (CAR) signaling pathway - cell viability counter screen (AID 1224836); also: nearly all actives have a fitted effect of over 45% in size
Outline: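 23 h treatment, 37 C, 5% CO2. Cell line: HepG2 stably expressing hCAR with a CYP2B6-2.2kb construct. Co-treatment: PK11195, 0.75 uM final. Read-out: CellTiter-Fluor fluorescence intensity.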

[3] = qHTS assay to identify small molecule antagonists of the constitutive androstane receptor (CAR) signaling pathway - cell viability counter screen (AID 1224837); also: nearly all actives have a fitted effect of over 45% in size
Outline: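 Counter screen run in HepG2-CYP2B6-hCAR cells: 4 hr settle, compound titration (15 concentrations) with 50 nM CITCO, 23 hr at 37 C/5% CO2, CellTiter-Fluor fluorescence.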

[4] = molecular target: Nuclear receptor subfamily 1 group I member 3 (Homo sapiens) (UniProt Q14994); test: qHTS assay to identify small molecule antagonists of the constitutive androstane receptor (CAR) signaling pathway (AID 1224838);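 also: HepG2 cells stably expressing hCAR with CYP2B6 luciferase reporter stimulated by CITCO; nearly all actives have a fitted effect of over 40% in size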
Outline: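 Cell line: HepG2 double-stable for hCAR and CYP2B6-2.2kb reporter. Agonist: CITCO, 50 nM final. Compounds: 15 concentrations, 24 h, 37 C. Detection: ONE-Glo luminescence.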

[5] = molecular target: Nuclear receptor subfamily 1 group I member 3 (Homo sapiens) (UniProt Q14994); test: qHTS assay to identify small molecule agonists of the constitutive androstane receptor (CAR) signaling pathway (AID 1224839);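 also: HepG2 cells stably carrying human CAR and a CYP2B6 luciferase reporter; nearly all actives have a fitted effect of over 15% in size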
Outline: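 Compounds tested at 15 concentrations on HepG2 cells stably harbouring hCAR and CYP2B6-2.2kb reporter constructs, co-treated with PK11195 (0.75 uM final), 24 h at 37 C; luminescent reporter signal quantified.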

[6] = qHTS assay to identify small molecule antagonists of the estrogen related receptor signaling pathway with the pleiotropic PPARgamma coactivator (PGC) from Tox21 10K library - cell viability counter screen (AID 1224840; active = well fitted cell-killing curve with a large enough effect in the repeat runs, not every such curve was filed as active; also: nearly all actives have a fitted effect of over 40% in size)
Outline: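 Following seeding of 2,000 PGC/ERR cells/well and 6 hours' incubation, test compounds were delivered in DMSO. The plates then sat 17.5 hours at 37 C before a fluorogenic live-cell protease reagent (CellTiter-Fluor) was read after 30 min.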

[7] = qHTS assay to identify small molecule agonists of the estrogen related receptor signaling pathway with the pleiotropic PPARgamma coactivator (PGC) from Tox21 10K library (AID 1224842); also: nearly all actives have a fitted effect of over 15% in size
Outline: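 Luminescence from One-Glo (30 min, room temperature) measured after PGC/ERR cells had 18 h at 37 C with pinned compound (23 nL in DMSO). Cells had been seeded at 2,000 per well and pre-incubated 6 h.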

[8] = qHTS assay to identify small molecule agonists of the hypoxia (HIF-1) signaling pathway - cell viability counter screen (AID 1224844; calls by dose curve; also: nearly all actives have a fitted effect of over 50% in size)
Outline: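 Cells (HRE-bla ME-180, 2,000 per well) sat 5 hrs at 37C, got compound for 17 hrs, were read for CCF4-AM FRET, and were finally lysed with CellTiter-Glo for a 30 min room-temperature luminescence read.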

[9] = qHTS assay to identify small molecule agonists of H2AX (AID 1224845; active = well fitted activation curve with a large enough effect in the signal ratio in the repeat runs, not every such curve was filed as active; the % refers to the signal ratio)
Outline: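 Phospho-H2AX Ser139 measured by HTRF (ex 320 nm; em 665 and 620 nm) after 24 hr antibody incubation. Compounds, 15 concentrations, 0.76% DMSO, were applied to CHO-K1 cells for 3hr at 37C before lysis.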

[10] = qHTS assay to identify small molecule agonists of the hypoxia (HIF-1) signaling pathway (AID 1224846; active = well fitted activation curve with a large enough effect in the signal ratio in the repeat runs, not every such curve was filed as active; the % refers to the signal ratio)
Outline: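 A low-serum medium (0.5% dialyzed FBS) holding 2,000 HRE-bla ME-180 cells per well is preincubated for 5 hrs, dosed with compounds by pintool, and kept a further 17 hrs at 37C, 5% CO2 before CCF4-AM FRET detection of beta-lactamase.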

[11] = qHTS assay to identify small molecule agonists of H2AX - cell viability counter screen (AID 1224847; calls by dose curve; also: top concentration of the series differs between compounds; nearly all actives have a fitted effect of over 30% in size)
Outline: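 Compounds tested at 15 concentrations were incubated 3 hr at 37C with wild-type CHO-K1 cells; cellular ATP-based luminescence (CellTiter-Glo) indicated viability.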

[12] = qHTS assay to identify small molecule antagonists of the estrogen related receptor (ERR) signaling pathway from Tox21 library (AID 1224848); also: nearly all actives have a fitted effect of over 50% in size
Outline: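 Reading was by luminescence 30 min after ONE-Glo addition. Before that, ERR cells at 2,000 per well had rested 6 h at 37 C/5% CO2 and then received pin-tooled compounds in DMSO for 18 h at 37 C.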

[13] = qHTS assay to identify small molecule agonists of the estrogen related receptor (ERR) signaling pathway from Tox21 library (AID 1224849; calls by dose curve; also: nearly all actives have a fitted effect of over 15% in size); details: ERR reporter cell line, ONE-Glo luciferase, 18 h; at 92.4 µM (top of the series) unless noted
Outline: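 Screening used an NTP-provided ERR luciferase cell line. Compounds in DMSO were added 6 h after seeding and left 18 h at 37 C before a 30 min ONE-Glo step and luminescence reading.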

[14] = qHTS RealTime-Glo MT Cell Viability Assay in HepG2 cells - 24 hour (AID 1224867); also: nearly all actives have a fitted effect of over 50% in size
Outline: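 Cells + NanoLuc/prosubstrate dispensed (600 cells/well) → 5 h at 37 C/5% CO2 → compounds in DMSO transferred → 40 h incubation at 37 C, luminescence read at 0, 8, 16, 24, 32, 40 h.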

[15] = qHTS RealTime-Glo MT Cell Viability Assay in HEK293 cells - 32 hour (AID 1224868); also: top concentration of the series differs between compounds; nearly all actives have a fitted effect of over 50% in size
Outline: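 Tox21 10K qHTS, HEK293, 600 cells/well, RealTime-Glo reagent co-dispensed with cells; 5 h preincubation, compound by pintool, 37 C, luminescence at 0–40 h.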

[16] = A CellTox Green Cytotoxicity Assay to monitor cytotoxicity in HEK293 cells - 0 hour (AID 1224869); also: nearly all actives have a fitted effect of over 50% in size
Outline: (§1)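 Fluorescence intensity, read at 0, 8, 16, 24, 32 and 40 h of compound treatment, reflected dye binding to DNA of dead HEK293 cells; compounds (23 nL, DMSO) were added 5 h after plating cells with reagent.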

[17] = qHTS RealTime-Glo MT Cell Viability Assay in HepG2 cells - 40 hour (AID 1224870); also: nearly all actives have a fitted effect of over 50% in size
Outline: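 Real-time viability: cells seeded at 600 per well together with NanoLuc and cell-permeant prosubstrate, compounds added after 5 h incubation. Luminescence tracked at 0, 8, 16, 24, 32 and 40 h of exposure.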

[18] = A CellTox Green Cytotoxicity Assay to monitor cytotoxicity in HEK293 cells - 40 hour (AID 1224871); also: nearly all actives have a fitted effect of over 45% in size
Outline: as §1

[19] = molecular target: Thyrotropin receptor (Homo sapiens) (UniProt P16473); test: qHTS assay to identify small molecule agonists of the thyroid stimulating hormone receptor (TSHR) signaling pathway (AID 1224843; calls by dose curve; also: nearly all actives have a fitted effect of over 45% in size)
Outline: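 HEK293 cells stably bearing the thyrotropin receptor were plated at 800 cells/well and challenged with compound (30 min, RT). Accumulated cAMP was quantified via cAMP-d2 competing for cryptate-tagged antibody.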

[20] = qHTS assay to identify small molecule antagonists of the estrogen related receptor signaling pathway with the pleiotropic PPARgamma coactivator (PGC) from Tox21 10K library (AID 1224841; call rule not given here)
Outline: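 qHTS antagonist format: PGC/ERR cells, 2k/well, compound in DMSO by pin transfer after 6 h attachment, 18 h treatment at 37 C, One-Glo luminescence read at 30 min.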
% is scaled to controls: 0 for no effect and ±100 for the full control effect.

Luciferin 4-monooxygenase (Photinus pyralis), sequence (P08659 whole entry, looked up): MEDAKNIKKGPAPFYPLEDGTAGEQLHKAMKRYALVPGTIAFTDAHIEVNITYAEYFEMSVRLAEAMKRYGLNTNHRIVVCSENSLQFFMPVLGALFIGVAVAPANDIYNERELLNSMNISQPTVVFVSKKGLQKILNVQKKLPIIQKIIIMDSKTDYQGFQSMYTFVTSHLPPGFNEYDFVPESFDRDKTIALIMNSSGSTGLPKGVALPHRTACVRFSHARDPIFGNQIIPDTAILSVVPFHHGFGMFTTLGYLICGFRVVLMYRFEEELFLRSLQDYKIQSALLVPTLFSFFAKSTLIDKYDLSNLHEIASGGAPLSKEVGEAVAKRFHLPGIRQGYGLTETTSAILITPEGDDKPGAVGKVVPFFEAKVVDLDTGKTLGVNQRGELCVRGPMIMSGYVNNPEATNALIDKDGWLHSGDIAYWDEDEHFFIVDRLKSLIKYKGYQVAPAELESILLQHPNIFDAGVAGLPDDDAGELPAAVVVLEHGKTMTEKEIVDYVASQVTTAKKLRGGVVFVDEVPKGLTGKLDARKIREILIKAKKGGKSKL
Nuclear receptor subfamily 1 group I member 3 (Homo sapiens), sequence (Q14994 whole entry, looked up): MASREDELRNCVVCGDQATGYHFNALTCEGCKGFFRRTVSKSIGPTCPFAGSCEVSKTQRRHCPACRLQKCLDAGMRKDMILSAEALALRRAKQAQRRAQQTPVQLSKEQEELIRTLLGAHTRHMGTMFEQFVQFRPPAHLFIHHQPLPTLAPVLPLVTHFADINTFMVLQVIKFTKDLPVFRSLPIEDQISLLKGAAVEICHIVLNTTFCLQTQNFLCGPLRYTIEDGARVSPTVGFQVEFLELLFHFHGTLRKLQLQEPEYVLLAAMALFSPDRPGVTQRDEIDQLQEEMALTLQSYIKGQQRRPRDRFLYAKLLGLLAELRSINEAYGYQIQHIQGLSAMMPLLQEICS
Thyrotropin receptor (Homo sapiens), sequence (P16473 whole entry, looked up): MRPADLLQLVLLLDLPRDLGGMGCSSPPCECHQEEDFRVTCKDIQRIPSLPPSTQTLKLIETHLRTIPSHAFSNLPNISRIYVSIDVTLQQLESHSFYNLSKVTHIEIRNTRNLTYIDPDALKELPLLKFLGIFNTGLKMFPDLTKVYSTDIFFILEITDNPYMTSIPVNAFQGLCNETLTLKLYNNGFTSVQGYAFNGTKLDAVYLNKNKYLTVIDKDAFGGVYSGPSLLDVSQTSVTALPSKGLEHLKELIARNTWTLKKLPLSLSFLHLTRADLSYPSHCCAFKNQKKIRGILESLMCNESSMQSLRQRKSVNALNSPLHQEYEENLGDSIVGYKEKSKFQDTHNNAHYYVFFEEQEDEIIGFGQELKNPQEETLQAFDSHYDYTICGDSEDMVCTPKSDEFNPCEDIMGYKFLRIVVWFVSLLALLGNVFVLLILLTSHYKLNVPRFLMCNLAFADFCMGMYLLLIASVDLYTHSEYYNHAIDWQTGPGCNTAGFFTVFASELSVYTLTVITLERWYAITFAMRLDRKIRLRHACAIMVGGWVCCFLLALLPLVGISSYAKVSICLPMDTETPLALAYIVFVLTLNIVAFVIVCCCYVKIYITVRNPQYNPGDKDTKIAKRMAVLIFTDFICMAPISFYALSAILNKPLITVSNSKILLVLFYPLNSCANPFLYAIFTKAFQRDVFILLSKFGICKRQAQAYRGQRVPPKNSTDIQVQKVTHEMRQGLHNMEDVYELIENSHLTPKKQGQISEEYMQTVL

CC(=O)NCc1c(I)c(NC(C)=O)c(I)c(C(=O)O)c1I
inactive: Potency [1] | Potency [2] | Potency [3] | outcome [4] | Potency [5] | outcome [6] | outcome [7] | outcome [8] | outcome [9] | outcome [10] | Potency [11] | Potency [12] | activity change, positive = activation [13] 6.18% [at 42.5 µM] | outcome [14] | Potency [15] | outcome [16] | outcome [17] | Potency [18]

CCCCCOC(=O)CCC
inactive: Potency [1] | Potency [2] | Potency [3] | outcome [4] | Potency [5] | outcome [6] | outcome [7] | Potency [19] | outcome [8] | outcome [9] | outcome [10] | activity change, positive = activation [13] 10.4% | outcome [14] | Potency [15] | outcome [16] | outcome [17] | Potency [18]

CCCCCCCC/C=C\CCCCCCCC(=O)OCCCC
inactive: activity change, negative = inhibition [1] -1.11% [at 23.6 µM] | viability change, negative = cytotoxic [2] -5.62% [at 19 µM] | activity change, negative = cytotoxicity [3] 3.28% [at 19 µM] | activity, negative = inhibition [4] 20.6% [at 19 µM] | activation [5] 0.178% [at 19 µM] | viability change, negative = cytotoxic [6] -2.58% [at 19 µM] | activation [7] -2.76% [at 19 µM] | activation [19] 1.53% [at 19 µM] | activity change, negative = cytotoxicity [8] -10.5% [at 15.8 µM] | activation (H2AX phosphorylation) [9] 4.47% [at 31.6 µM] | activation [10] -1.44% [at 15.8 µM] | activity change, negative = cytotoxicity [11] -0.831% [at 31.6 µM] | activity, negative = inhibition [12] 0.129% [at 19 µM] | activity change, positive = activation [13] 0.0665% [at 19 µM] | activity change, negative = cytotoxicity [14] 2.67% [at 15.8 µM] | cytotoxicity [16] -14.5% [at 15.8 µM] | activity change, negative = cytotoxic [17] 12.2% [at 15.8 µM] | cytotoxicity increase [18] -33.9% [at 15.8 µM]

On1nnc2ccccc21
inactive: Potency [1] | Potency [2] | Potency [3] | outcome [4] | Potency [5] | outcome [6] | Potency [20] | outcome [7] | Potency [19] | outcome [8] | outcome [9] | outcome [10] | Potency [11] | activity change, positive = activation [13] 9.52% | outcome [14] | Potency [15] | outcome [16] | outcome [17] | Potency [18]

CC(=O)/C=C/C1C(C)=CCC(C)C1(C)C (stereo not given)
inactive: Potency [1] | Potency [2] | Potency [3] | outcome [4] | Potency [5] | outcome [6] | Potency [20] | outcome [7] | outcome [8] | outcome [9] | outcome [10] | Potency [11] | Potency [12] | activity change, positive = activation [13] -6.15% | outcome [14] | Potency [15] | outcome [16] | outcome [17] | Potency [18]

CN=C(NC#N)Nc1ccc(C2=NNC(=O)CC2C)cc1 (stereo not given)
inactive: Potency [1] | Potency [2] | Potency [3] | outcome [4] | Potency [5] | outcome [6] | Potency [20] | outcome [7] | outcome [8] | outcome [9] | outcome [10] | Potency [11] | Potency [12] | activity change, positive = activation [13] 5.55% [at 42.5 µM] | outcome [14] | Potency [15] | outcome [16] | outcome [17] | Potency [18]

From PubChem BioAssay (Tox21)
